Screen size: about 5,500 compounds; about 2,000 (36%) were called active. About 18% were inconclusive and are not listed. Rule as the data show it: active = normalized growth mostly below about 0.91 (no sharp cut-off); inconclusive = no clear call, values can overlap the other calls; inactive = mostly above about 0.92. Some of the results follow.
Test: chemical genetic growth profiling, strain panel (AID 1159580);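 also: tested at 20 µM; growth read once vehicle control cultures reached saturation at 30 °C; 1 = growth at the plate median or of vehicle wells; lower values mean less growth of the strain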
Settings: growth OD
[1] = S. cerevisiae deletion strains, locus YHR030C, strain SLT2, stronger effect = lower value
[2] = S. cerevisiae deletion strains, locus YAL013W, strain DEP1, stronger effect = lower value
[3] = S. cerevisiae deletion strains, locus YBR229C, strain ROT2, stronger effect = lower value
[4] = S. cerevisiae deletion strains, locus YDL101C, strain DUN1, stronger effect = lower value
[5] = S. cerevisiae deletion strains, locus YDL134C, strain PPH21, stronger effect = lower value
[6] = S. cerevisiae deletion strains, locus YDR150W, strain NUM1, stronger effect = lower value
[7] = S. cerevisiae deletion strains, locus YEL061C, strain CIN8, stronger effect = lower value
[8] = S. cerevisiae deletion strains, locus YGR078C, strain PAC10, stronger effect = lower value
[9] = S. cerevisiae deletion strains, locus YGR229C, strain SMI1, stronger effect = lower value
[10] = S. cerevisiae deletion strains, locus YHR087W, strain rtc3, stronger effect = lower value
[11] = S. cerevisiae deletion strains, locus YJL187C, strain SWE1, stronger effect = lower value
[12] = S. cerevisiae deletion strains, locus YJR043C, strain POL32, stronger effect = lower value
[13] = S. cerevisiae deletion strains, locus YJR075W, strain HOC1, stronger effect = lower value
[14] = S. cerevisiae deletion strains, locus YKL190W, strain CNB1, stronger effect = lower value
[15] = S. cerevisiae deletion strains, locus YLR039C, strain RIC1, stronger effect = lower value
[16] = S. cerevisiae deletion strains, locus YLR058C, strain SHM2 (second series), stronger effect = lower value
[17] = S. cerevisiae deletion strains, locus YLR085C, strain ARP6, stronger effect = lower value
[18] = S. cerevisiae deletion strains, locus YLR262C, strain YPT6, stronger effect = lower value
[19] = S. cerevisiae deletion strains, locus YML094W, strain GIM5, stronger effect = lower value
[20] = S. cerevisiae deletion strains, locus YMR219W, strain ESC1, stronger effect = lower value
[21] = S. cerevisiae deletion strains, locus YMR263W, strain SAP30, stronger effect = lower value
[22] = S. cerevisiae deletion strains, locus YNL153C, strain GIM3, stronger effect = lower value
[23] = S. cerevisiae deletion strains, locus YNL298W, strain CLA4 (second series), stronger effect = lower value
[24] = S. cerevisiae deletion strains, locus YNL322C, strain KRE1, stronger effect = lower value
[25] = S. cerevisiae deletion strains, locus YNR030W, strain Alg12, stronger effect = lower value
[26] = S. cerevisiae deletion strains, locus YPL055C, strain LGE1, stronger effect = lower value
[27] = S. cerevisiae deletion strains, locus YPL241C, strain CIN2, stronger effect = lower value
[28] = S. cerevisiae deletion strains, locus YPR135W, strain CTF4, stronger effect = lower value
[29] = S. cerevisiae strains, strain wild type, stronger effect = lower value

Measured: normalized growth

CN(C(=O)C(Cl)Cl)c1ccc(OC(=O)c2ccco2)cc1
inactive: [1] 0.959 | S. cerevisiae deletion strains, locus YHR079C, strain IRE1, stronger effect = lower value 0.98 | S. cerevisiae deletion strains, locus YJL095W, strain BCK1, stronger effect = lower value 0.973 | S. cerevisiae deletion strains, locus YJR066W, strain TOR1, stronger effect = lower value 0.915 | S. cerevisiae deletion strains, locus YLR113W, strain HOG1, stronger effect = lower value 1.05 | S. cerevisiae deletion strains, locus YNL183C, strain NPR1, stronger effect = lower value 0.96 | S. cerevisiae deletion strains, locus YOR231W, strain MKK1, stronger effect = lower value 0.975 | S. cerevisiae deletion strains, locus YPL256C, strain CLN2, stronger effect = lower value 1

COC(=O)c1scc(S(=O)(=O)C(C)C)c1N/N=C(/C#N)C(=O)c1ccccc1
active: [24] 0.942
inactive: [2] 0.965 | [3] 0.974 | [4] 0.986 | [5] 0.974 | [6] 0.973 | [7] 0.965 | [8] 0.969 | [9] 0.971 | [1] 0.929 | [10] 0.927 | [11] 1.03 | [12] 0.995 | [13] 0.961 | [14] 0.976 | [15] 0.902 | [16] 0.954 | [17] 1.06 | [18] 0.839 | [19] 1.04 | [20] 0.95 | [21] 0.905 | [22] 0.998 | [23] 0.983 | [25] 1.01 | S. cerevisiae deletion strains, locus YOL006C, strain TOP1, stronger effect = lower value 0.923 | [26] 0.885 | [27] 1.02 | [28] 0.928 | [29] 0.967

CC(C)S(=O)(=O)c1csc(C(N)=O)c1Cl
inactive: [2] 1.01 | [3] 1.02 | S. cerevisiae deletion strains, locus YCL061C, strain MRC1, stronger effect = lower value 1.02 | [4] 0.989 | [5] 1.01 | [6] 0.958 | [7] 1.04 | [8] 1 | [9] 1 | [1] 1.09 | [10] 1 | [11] 0.983 | [12] 1.01 | [13] 1.01 | [14] 1.01 | [15] 1.05 | [16] 1.01 | [17] 1.02 | [18] 1.05 | [19] 0.996 | [20] 1.01 | [21] 0.996 | S. cerevisiae deletion strains, locus YMR307W, strain GAS1, stronger effect = lower value 1.01 | [22] 1 | [23] 1.04 | [24] 1.01 | [25] 1.03 | [26] 0.954 | [27] 0.991 | [28] 1.07 | [29] 1.02

— PubChem BioAssay AID1159580 (chemical genetic matrix, 2015)
